Source: PubChem BioAssay (NCI)
The panel holds about 79,000 compounds, 15% with a hit somewhere; the sample as a whole holds those more often. Values without a mark were called inactive. Activity calls are given as the source filed them. Rule as the data show it: active = growth inhibition above about 70%; inactive = the rest.

What was measured:
[1] = NCI Yeast Anticancer Drug Screen. Data for the rad50 strain (AID 155);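 also: 0% = growth of vehicle-only cultures of the same strain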; conditions: S. cerevisiae rad50 strain growth inhibition, stronger effect = higher value
How it was run: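 Growth of the mutant yeast was measured after compound exposure and referenced to vehicle-treated cultures.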

[2] = NCI Yeast Anticancer Drug Screen. Data for the mec2-1 strain (AID 157); conditions: S. cerevisiae mec2-1 strain, stronger effect = higher value
How it was run: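 Readout is yeast growth inhibition, normalised to vehicle-treated controls, in the mec2-1 strain exposed to compound.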

[3] = NCI Yeast Anticancer Drug Screen. Data for the sgs1 mgt1 strain (AID 161);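 also: 0% = growth of cultures given vehicle only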; conditions: S. cerevisiae sgs1 mgt1 strain, stronger effect = higher value
How it was run: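 Percent growth inhibition was derived by comparing compound-exposed mutant yeast with vehicle-exposed cultures. The strain carries alterations in DNA damage repair.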

[4] = NCI Yeast Anticancer Drug Screen. Data for the bub3 strain (AID 167); conditions: S. cerevisiae bub3 mutant strain, stronger effect = higher value
How it was run: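 Whole-cell yeast assay. The mutant strain was incubated with compounds, and growth inhibition was determined by comparison with vehicle-treated cells.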

[5] = NCI Yeast Anticancer Drug Screen. Data for the mlh1 rad18 strain (AID 175); conditions: S. cerevisiae mlh1 rad18 strain growth inhibition, stronger effect = higher value
How it was run: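 Test agents were incubated with a yeast strain of defined genotype (DNA damage repair defect). Inhibition of growth was derived by comparison with vehicle-exposed cultures.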

[6] = NCI Yeast Anticancer Drug Screen. Data for the cln2 rad14 strain (AID 165);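 also: 0% = growth equal to vehicle treated cultures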; conditions: S. cerevisiae cln2 rad14 strain, stronger effect = higher value
How it was run: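 Relative to vehicle controls, growth inhibition of compound-treated cln2 rad14 yeast was recorded.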

[7] = at 5.0 µM (retest, dose inferred, filed as 0.5)
[8] = at 50.0 µM (retest, dose inferred, filed as 5.0)

Structure (SMILES) | growth inhibition [1, 7] | growth inhibition [1, 8] | growth inhibition ([1]; at 50.0 µM) | growth inhibition [2, 7] | growth inhibition [2, 8] | growth inhibition ([2]; at 50.0 µM) | growth inhibition [3, 7] | growth inhibition [3, 8] | growth inhibition ([3]; at 50.0 µM) | growth inhibition [4, 7] | growth inhibition [4, 8] | growth inhibition ([4]; at 50.0 µM) | growth inhibition [5, 7] | growth inhibition [5, 8] | growth inhibition ([5]; at 50.0 µM) | growth inhibition [6, 7] | growth inhibition [6, 8] | growth inhibition ([6]; at 50.0 µM)
CC(=O)[O-].CC(=O)[O-].O=C([CH-]C(=O)c1ccccc1)c1ccccc1.[Nd+3].[OH3+] | 33% | 33% | 91.6% (active) | 27% | 27% | 91.9% (active) | 30% | 30% | 93% (active) | 27% | 27% | 91% (active) | 24% | 24% | 88.8% (active) | – | – | –
CC(=O)O[C@@H]1[C@@H](O)[C@H]2O[C@@H]3C=C(C)C(=O)[C@@H](O)[C@]3(CO)[C@]1(C)[C@]21CO1 | 14% | 85% (active) | 48.7% | 22% | 93% (active) | 20.1% | 13% | 90% (active) | 62.4% | 8% | 90% (active) | 85% (active) | 18% | 95% (active) | 83.3% (active) | – | – | –
CC(=O)[O-].O=C([CH-]C(=O)c1ccccc1)c1ccccc1.O=C([CH-]C(=O)c1ccccc1)c1ccccc1.[Y+3] | 35% | 35% | 91.4% (active) | 19% | 19% | 93.7% (active) | 42% | 42% | 93.6% (active) | 21% | 21% | 92% (active) | 13% | 13% | 90.5% (active) | – | – | –
CCC[CH2][Sn]([CH2]CCC)([O]C(=O)CCC(C)=O)[O]C(=O)CCC(C)=O | 73% (active) | 98% (active) | 87% (active) | 80% (active) | 99% (active) | 91.7% (active) | 79% (active) | 99% (active) | 89.7% (active) | 89% (active) | 99% (active) | 88.4% (active) | 81% (active) | 98% (active) | 91.7% (active) | 74% (active) | 99% (active) | 90.3% (active)
Cc1cccc(C)c1N=C(N)N[N+](=O)[O-] | 45% | 96% (active) | 89.5% (active) | 53% | 97% (active) | 90.3% (active) | 90% (active) | 98% (active) | – | 27% | 97% (active) | – | 33% | 99% (active) | 88% (active) | 57% | 98% (active) | –
CCCC(C)(COC(N)=O)COC(=O)NC1CC1 (centres undefined) | -8% | 0% | 21.9% | -12% | 0% | 0.05% | -8% | 0% | 36.3% | 0% | -5% | -4.4% | 14% | 7% | -2% | – | – | –
O=C1c2ccccc2CCC1Br (centres undefined) | -20% | 99% (active) | 99% (active) | 11% | 99% (active) | 99.1% (active) | -3% | 98% (active) | 99.2% (active) | -27% | 99% (active) | 98.7% (active) | -13% | 99% (active) | 99% (active) | – | – | –
[Cl-].[Cl-].[Cl-].[O-]c1cccc2cccnc12.[O-]c1cccc2cccnc12.[O]=[Mo] | 96% (active) | 96% (active) | 87.5% (active) | 73% (active) | 73% (active) | 91.4% (active) | 72% (active) | 72% (active) | 89.2% (active) | 64% | 64% | 90.4% (active) | 72% (active) | 72% (active) | 87.7% (active) | 96% (active) | 96% (active) | 88.6% (active)
O=C([CH-]C(=O)c1ccccc1)c1ccccc1.O=C([CH-]C(=O)c1ccccc1)c1ccccc1.[CH2-]CCC.[CH2-]CCC.[Sn+4] | 83% (active) | 98% (active) | 90.3% (active) | 91% (active) | 99% (active) | 93.2% (active) | 86% (active) | 58% | 93% (active) | 90% (active) | 93% (active) | 91.8% (active) | 92% (active) | 99% (active) | 90% (active) | – | – | –
CCCC[As](CCCC)SC1CCC2(C)C(=CCC3C4CCC(=O)C4(C)CCC32)C1 (centres undefined) | 16% | 92% (active) | 95.7% (active) | 6% | 87% (active) | 83.6% (active) | 21% | 76% (active) | 97% (active) | 3% | 87% (active) | 84% (active) | 13% | 88% (active) | 98.8% (active) | 5% | 64% | 82.3% (active)
CCC[CH2][Sn-]([CH2]CCC)([CH2]CCC)[O]c1cc(Cl)c(Cl)cc1Cl | 99% (active) | 96% (active) | 90% (active) | 100% (active) | 100% (active) | 93.2% (active) | 100% (active) | 100% (active) | 93.2% (active) | 100% (active) | 100% (active) | 91.8% (active) | 99% (active) | 94% (active) | 90.2% (active) | – | – | –
